Screen size: about 420,000 compounds; about 50,000 (12%) were called active. Another 26% or so got no clear call; they are omitted. The list comes from a sample in which actives are over-represented; it also holds similar structures and randomly drawn compounds. Unmarked numbers belong to inactive results. Calls come from the whole dose curve; as a rule, active = well fitted inhibition curve with a large enough effect; inconclusive = small, poorly fitted or top-dose-only effect; inactive = flat fitted curve, though single readings scatter.
Assay: qHTS for Inhibitors of human tyrosyl-DNA phosphodiesterase 1 (TDP1): qHTS in cells in presence of CPT; note: nearly all actives have a fitted effect of over 55% in size
Settings: chicken DT40 Tdp1-/-;hTDP1 cells + 20 nM CPT, ATP luminescence, 48 h; series mostly up to 46.2 µM; activity change, negative = growth inhibition: at the top concentration
Outline: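 Chicken DT40 Tdp1-/- cells complemented with human TDP1, 400 cells/well, exposed to compounds plus 20 nM camptothecin for at least 48 h at 37 C; viability read as ATP content by CellTiter-Glo luminescence.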
% is set by controls: 0 for no effect and ±100 for the full control effect; potency is the fitted concentration of half-maximal effect.

Row | Structure (SMILES) | activity change, negative = growth inhibition | Potency
1 | Cc1cc(C)cc(N)c1 | -11.1% | –
2 | Cc1cccc(N2CCN(C3=C(c4ccccc4)C(=O)c4ccccc43)CC2)c1C | – | 7.31 µM (active)
3 | O=C(Nc1nnc(-c2ccccc2F)s1)c1ccccc1F | 8.72% | –
4 | CC1(C(=O)NCc2ccc(F)c(F)c2)Cc2c(-c3ccc4c(c3)OCO4)ccnc2O1 (configuration not stated) | – | 4.11 µM (active)
5 | Cc1cccc(NC(=O)c2cccnc2Cl)n1 | 5.42% | –
6 | COc1ccc(NC(=O)CS(=O)(=O)c2ccccc2)cc1 | 31.2% | –
7 | O=C(NC1CC(=O)N(c2ccc(F)cc2)C1)C1CCCCC1 (configuration not stated) | 8.8% | –
8 | COc1ccc(-c2csc(NC(=O)CCCc3cccs3)n2)cc1 | -23.6% | –
9 | CCCc1cc(C(=O)Nc2ccc(Cl)cn2)cs1 | 0.0898% | –
10 | COc1ccccc1-c1ccnc(-n2ncc(C(=O)NCCc3ccncc3)c2C)n1 | 39.7% [at 9.04 µM] | –
11 | Cc1cc(NC(=O)CCC(=O)N(c2cccc(F)c2)C(C(=O)NC2CCCC2)c2ccncc2)no1 (configuration not stated) | -3.74% | –
12 | Cn1ccnc1-c1nnn(-c2ccc(F)cc2)n1 | -4.66% | –
13 | O=C(O)CCn1c(SCc2cc(=O)n3ccccc3n2)nc2ccsc2c1=O | 2.83% | –
14 | COc1ccc(C(=O)NC2CCN(C(=S)Nc3ccccc3)CC2)cc1 | -2.64% | –
15 | CCCOc1ccc(Cn2c(O)cc(=O)[nH]c2=O)cc1 | 21.5% | –
16 | CN(Cc1ccccc1)c1ncnc2onc(-c3ccc(F)cc3)c12 | – | 23.1 µM (active)
17 | CC1CN/C(=C\C(=O)c2ccc(Br)cc2)C(=O)N1 (configuration not stated) | -28% | –
18 | Cc1ccc(COc2ccc(/C=N/NC(=O)CN3CCCCC3)cc2)cc1 | 4.47% | –
19 | Cc1ccc(S(=O)(=O)N(Cc2ccccc2)c2ccccn2)cc1[N+](=O)[O-] | 6.32% | –
20 | Cc1cc(C)nc(Nc2n[nH]c(-c3ccccc3N)n2)n1 | -6.41% | –
21 | CCn1c(=O)c(=O)[nH]c2c(=O)oc3ccc(S(=O)(=O)Nc4ccc(OC)cc4)cc3c21 | 0.32% | –
22 | COc1ccc(N(CC(=O)NCCSCc2cccc(Cl)c2)S(C)(=O)=O)cc1 | -0.225% | –
23 | CN1C[C@@H](CO)O[C@@H](n2cnc3c(N4CCN(CCO)CC4)ncnc32)C1 | -0.685% | –

Row | Structure (SMILES) | activity change, negative = growth inhibition | Potency
24 | Cc1cccc(-c2nnc(SC(C)C(=O)Nc3ccccc3)n2C)c1 (configuration not stated) | -10.2% | –
25 | C#CC(C)(C)NC(=O)c1cnc(-c2ccccc2)nc1-c1ccccc1 | -19.4% | –
26 | Cc1c(NS(=O)(=O)c2cc(C(=O)NCCc3ccc(F)cc3)cc(Cl)c2Cl)c(=O)n(-c2ccccc2)n1C | -26% | –
27 | Fc1ccc2cnc(-c3ccccc3)cc2c1 | -40.8% | –
28 | CCCCN(C)CCCNC(=O)CN1N=C(c2ccc(OC)cc2)CCC1=O | -11.1% | –
29 | COc1cccc(CN(C)CC(=O)NCc2ccccc2Cl)c1OC | -23.4% | –
30 | COc1ccccc1-c1cc(C(F)(F)F)nc(S(=O)(=O)CCCC(=O)Nc2ccc(F)cc2F)n1 | – | 5.17 µM (active)
31 | O=C(OCC(=O)N1CCCCC1)c1ccc(OC(F)(F)F)cc1 | -5.48% | –
32 | COc1cc(NC(=O)c2cc(-c3ccc(F)cc3OC(C)C)n[nH]2)cc(OC)c1OC | – | 14.6 µM (active)
33 | CCc1nc2c(cnn2-c2ccc(C)cc2)c(=O)n1-c1ccc(C)cc1 | -22.7% | –
34 | Nc1nonc1-n1nnc(C(=O)N/N=C/C2CCCCC2)c1-c1ccccc1 | -15% | –
35 | O=C(CCc1ccccc1)Nc1nn[nH]n1 | 1.24% | –
36 | CN(C(=O)CN1C(=O)CCSc2ccc(S(=O)(=O)N3CCCC3)cc21)c1ccccc1 | -2.65% | –
37 | COc1cc2[nH]c(=O)n(Cc3ccc(C(=O)NC4CCN(Cc5ccccc5)CC4)cc3)c(=O)c2cc1OC | -25.7% | –
38 | C/C(=N\Nc1nc(Nc2ccccc2)nc(N2CCOCC2)n1)c1cccs1 | – | 23.1 µM (active)
39 | COc1ccccc1C(CNC(=O)c1ccc(C)c(S(=O)(=O)N2CCCCC2)c1)N(C)C (configuration not stated) | -24.5% | –
40 | COc1ccccc1C(=O)NC(=O)COC(=O)C1CC1 | -14.2% | –
41 | COc1ccc(NC(=O)CCCC2CCCCC2)c(OC)c1 | -22.4% | –
42 | O=C(Nc1ccccc1Br)c1cc(CN2CCCC2)on1 | -28% | –
43 | COC1=C/C(=C/c2c(N)n3nc(CC(=O)N4CCOCC4)sc3nc2=O)C=CC1=O | -0.843% | –
44 | O=C(CCN1C(=O)c2ccccc2C1=O)NNC(=O)c1ccc(Cl)cc1Cl | -13.6% | –
45 | CN1OC[C@@H]2CN(C(=O)c3cccc4ccccc34)[C@H](c3ccc(N4CCCCC4)cc3)C[C@@H]21 | -8.28% | –
46 | Cn1c(N)c(C(=O)COC(=O)/C=C/c2cccc(C(F)(F)F)c2)c(=O)n(C)c1=O | -18% | –

Row | Structure (SMILES) | activity change, negative = growth inhibition | Potency
47 | C=CCC(NC(=O)Cc1ccccc1)C(=O)NCCC (configuration not stated) | -4.46% | –
48 | CC1(C)C=Cc2c(ccc3c2OC[C@@H](c2ccc(O)cc2O)C3)O1 | – | 25.9 µM (active)
49 | Cc1c(Br)c([N+](=O)[O-])nn1CC(=O)N1CCN(Cc2ccccc2)CC1 | 0.502% | –
50 | CCCN(C(=O)COC(=O)CNS(=O)(=O)c1ccc(NC(C)=O)cc1)C1CCS(=O)(=O)C1 (configuration not stated) | 1.6% | –
51 | CCOC(=O)c1c(C)[nH]c(C(=O)OCC(=O)N2CCCC2=O)c1C | -0.234% | –
52 | COc1cccc2cc(C(=O)N3CCN(C(=O)c4ccccc4)CC3)c(=O)oc12 | -16.3% | –
53 | COC(=O)C1=C(C)N=C2SC(C)C(=O)N2C1/C=C/c1ccccc1 (configuration not stated) | -1.89% | –
54 | CCC(c1nc2ccccc2[nH]1)n1c(=O)c(-c2cccs2)nc2ccccc21 (configuration not stated) | – | 18.4 µM (active)
55 | O=C(COc1ccc(-c2ccccc2)cc1)NN=C1CCCC1 | 6.33% | –
56 | Cc1cc(C(=O)Cn2cnc3cc([N+](=O)[O-])ccc3c2=O)c(C)n1CC1CCCO1 (configuration not stated) | – | 14.6 µM (active)
57 | Cc1cccc(N(C(=O)Cn2nnc(-c3ccc(C)o3)n2)C(C(=O)NC2CCCC2)c2ccncc2)c1 (configuration not stated) | -14.6% | –
58 | COc1ccc(CCNC(=O)c2ccc3c(c2)nc(C)n3-c2ccc(Br)cc2)cc1OC | – | 20.6 µM (active)
59 | CC(=O)c1ccc(NC(=O)COc2ccccc2-c2nc(-c3ccccc3)no2)cc1 | 4.35% | –
60 | Cc1noc(NS(=O)(=O)c2ccc(NC(=O)c3oc4ccc(F)cc4c3C)cc2)c1C | -14.1% | –
61 | O=Cc1cn(Cc2ccccc2)nc1-c1cccnc1 | -0.314% | –
62 | Cc1cccc(NC(=O)c2ccc([N+](=O)[O-])o2)c1 | – | 16.4 µM (active)
63 | Cc1cc(C(C)(C)C)n2nc(C)c(-c3ccccc3)c2n1 | -11.6% | –
64 | CCc1nnc(NC(=O)c2cc(S(=O)(=O)N3CCCCC3)ccc2C)s1 | -3.57% | –
65 | CSc1ncc(Cl)c(C(=O)Nc2ccc(S(=O)(=O)N3CCCC(C)C3)cc2)n1 (configuration not stated) | – | 8.2 µM (active)
66 | CC1Cn2c(nnc2-c2cccs2)S1 (configuration not stated) | -6.6% | –
67 | C/C(=N\NC(=S)NC(C)C)c1ccc(C(C)(C)C)cc1 | – | 23.1 µM (active)

Reference: PubChem BioAssay AID686979 (National Center for Advancing Translational Sciences (NCATS), 2013)
